Results on one compound are retold here after ChEMBL document CHEMBL1961873, “Compounds: GSK PKIS; Assays: Nanosyn kinase panel” (2012).

Experiment [1] addresses Sphingosine kinase 1 (Homo sapiens) (UniProt Q9NYA1). Particulars: at 1 µM.
The target in experiment [2] is T1, Sphingosine kinase 2 (Homo sapiens) (UniProt Q9NRA0).
T1 sequence (whole entry): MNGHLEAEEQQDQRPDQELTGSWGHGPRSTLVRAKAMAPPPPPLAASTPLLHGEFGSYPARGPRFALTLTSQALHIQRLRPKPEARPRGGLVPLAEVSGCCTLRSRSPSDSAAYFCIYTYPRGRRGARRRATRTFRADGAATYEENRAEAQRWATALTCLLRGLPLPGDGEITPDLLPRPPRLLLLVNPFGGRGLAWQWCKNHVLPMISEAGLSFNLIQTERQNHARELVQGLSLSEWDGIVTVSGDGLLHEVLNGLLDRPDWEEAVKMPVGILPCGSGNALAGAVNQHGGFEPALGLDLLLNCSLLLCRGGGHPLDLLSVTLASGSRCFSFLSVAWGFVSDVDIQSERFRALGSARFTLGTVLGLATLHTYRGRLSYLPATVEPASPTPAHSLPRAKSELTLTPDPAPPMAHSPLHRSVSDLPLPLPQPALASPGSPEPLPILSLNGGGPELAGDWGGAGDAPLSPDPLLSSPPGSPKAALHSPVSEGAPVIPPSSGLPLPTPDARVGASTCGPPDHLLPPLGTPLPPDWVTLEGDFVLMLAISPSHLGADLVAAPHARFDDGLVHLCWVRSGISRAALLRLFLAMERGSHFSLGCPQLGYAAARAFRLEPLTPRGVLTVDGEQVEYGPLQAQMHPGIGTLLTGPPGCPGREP
Particulars: at 0.1 µM.

Experiment [3] deals with T1, Sphingosine kinase 2 (Homo sapiens). The settings on record: at 1 µM.
The target in experiment [4] is Casein kinase II subunit alpha (Homo sapiens) (UniProt P68400). Particulars: at 0.1 µM.
For experiment [5] the target is unchanged. The settings on record: at 1 µM.
Experiment [6] deals with T2, Inhibitor of nuclear factor kappa-B kinase subunit alpha (Homo sapiens) (UniProt O15111).
T2 sequence (whole entry): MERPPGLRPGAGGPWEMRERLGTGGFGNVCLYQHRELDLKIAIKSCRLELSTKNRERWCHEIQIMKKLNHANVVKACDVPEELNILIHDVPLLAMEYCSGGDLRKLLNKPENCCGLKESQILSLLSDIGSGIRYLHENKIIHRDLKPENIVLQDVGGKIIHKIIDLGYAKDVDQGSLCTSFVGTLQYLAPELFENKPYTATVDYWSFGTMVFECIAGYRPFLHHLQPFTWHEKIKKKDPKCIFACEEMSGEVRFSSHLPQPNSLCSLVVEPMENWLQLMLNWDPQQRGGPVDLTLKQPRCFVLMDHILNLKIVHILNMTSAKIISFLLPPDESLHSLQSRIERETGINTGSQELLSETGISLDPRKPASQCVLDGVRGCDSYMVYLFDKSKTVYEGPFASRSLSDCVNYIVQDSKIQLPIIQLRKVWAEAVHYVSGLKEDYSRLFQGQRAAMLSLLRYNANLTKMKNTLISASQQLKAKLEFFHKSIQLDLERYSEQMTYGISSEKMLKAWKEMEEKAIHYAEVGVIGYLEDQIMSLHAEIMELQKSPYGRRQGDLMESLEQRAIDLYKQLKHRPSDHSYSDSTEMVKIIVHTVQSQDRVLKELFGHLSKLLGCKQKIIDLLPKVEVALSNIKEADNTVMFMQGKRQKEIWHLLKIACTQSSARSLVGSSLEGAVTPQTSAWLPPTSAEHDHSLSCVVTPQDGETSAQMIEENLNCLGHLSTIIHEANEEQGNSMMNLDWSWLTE
The settings on record: at 0.1 µM.

For experiment [7], the target named is T2, Inhibitor of nuclear factor kappa-B kinase subunit alpha (Homo sapiens). The settings on record: at 1 µM.
Experiment [8] addresses T3, Inhibitor of nuclear factor kappa-B kinase subunit beta (Homo sapiens) (UniProt O14920).
T3 sequence (whole entry): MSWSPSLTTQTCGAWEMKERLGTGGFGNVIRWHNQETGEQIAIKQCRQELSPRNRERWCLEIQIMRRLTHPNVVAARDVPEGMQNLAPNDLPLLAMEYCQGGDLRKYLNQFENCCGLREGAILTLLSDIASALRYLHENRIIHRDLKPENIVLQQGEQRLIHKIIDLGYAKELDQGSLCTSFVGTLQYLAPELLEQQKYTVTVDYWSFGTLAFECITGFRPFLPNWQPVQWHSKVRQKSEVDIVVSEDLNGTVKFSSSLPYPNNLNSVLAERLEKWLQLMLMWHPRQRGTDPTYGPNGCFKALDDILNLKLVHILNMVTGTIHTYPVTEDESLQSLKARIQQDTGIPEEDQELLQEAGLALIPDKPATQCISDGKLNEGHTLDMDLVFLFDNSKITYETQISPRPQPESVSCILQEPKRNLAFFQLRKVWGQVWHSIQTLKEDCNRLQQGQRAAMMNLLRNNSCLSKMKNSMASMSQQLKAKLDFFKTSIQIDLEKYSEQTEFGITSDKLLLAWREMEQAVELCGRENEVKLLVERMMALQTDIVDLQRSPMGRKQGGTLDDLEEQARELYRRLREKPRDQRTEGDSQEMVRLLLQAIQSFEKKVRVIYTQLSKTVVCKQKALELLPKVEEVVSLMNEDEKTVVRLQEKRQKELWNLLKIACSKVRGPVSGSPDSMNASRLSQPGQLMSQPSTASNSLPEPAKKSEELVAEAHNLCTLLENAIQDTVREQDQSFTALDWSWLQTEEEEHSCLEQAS
The settings on record: at 0.1 µM.

Experiment [9] has as its target T3, Inhibitor of nuclear factor kappa-B kinase subunit beta (Homo sapiens). The settings on record: at 1 µM.
For experiment [10], the target named is T4, Inhibitor of nuclear factor kappa-B kinase subunit epsilon (Homo sapiens) (UniProt Q14164).
T4 sequence (whole entry): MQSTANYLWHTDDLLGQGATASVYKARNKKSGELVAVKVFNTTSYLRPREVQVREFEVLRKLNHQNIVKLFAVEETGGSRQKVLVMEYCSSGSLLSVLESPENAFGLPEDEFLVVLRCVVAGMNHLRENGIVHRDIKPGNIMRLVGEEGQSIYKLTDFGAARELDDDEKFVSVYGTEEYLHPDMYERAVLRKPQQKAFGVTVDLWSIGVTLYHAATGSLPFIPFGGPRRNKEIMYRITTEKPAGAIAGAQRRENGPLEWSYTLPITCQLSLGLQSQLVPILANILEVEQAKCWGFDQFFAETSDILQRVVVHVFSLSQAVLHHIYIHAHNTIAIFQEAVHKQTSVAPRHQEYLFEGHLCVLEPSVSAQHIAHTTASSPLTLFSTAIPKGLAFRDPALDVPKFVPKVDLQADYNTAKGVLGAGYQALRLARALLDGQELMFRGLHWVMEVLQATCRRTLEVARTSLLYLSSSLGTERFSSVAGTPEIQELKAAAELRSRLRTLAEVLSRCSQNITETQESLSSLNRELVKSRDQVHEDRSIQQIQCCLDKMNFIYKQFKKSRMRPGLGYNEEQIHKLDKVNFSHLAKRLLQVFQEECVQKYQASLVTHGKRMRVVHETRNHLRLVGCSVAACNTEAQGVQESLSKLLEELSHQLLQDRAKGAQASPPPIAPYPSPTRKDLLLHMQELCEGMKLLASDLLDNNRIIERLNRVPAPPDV
Particulars: at 0.1 µM.

In experiment [11] the target is T4, Inhibitor of nuclear factor kappa-B kinase subunit epsilon (Homo sapiens). The settings on record: at 1 µM.
Experiment [12] deals with T5, Serine/threonine-protein kinase Nek1 (Homo sapiens) (UniProt Q96PY6).
T5 sequence (whole entry): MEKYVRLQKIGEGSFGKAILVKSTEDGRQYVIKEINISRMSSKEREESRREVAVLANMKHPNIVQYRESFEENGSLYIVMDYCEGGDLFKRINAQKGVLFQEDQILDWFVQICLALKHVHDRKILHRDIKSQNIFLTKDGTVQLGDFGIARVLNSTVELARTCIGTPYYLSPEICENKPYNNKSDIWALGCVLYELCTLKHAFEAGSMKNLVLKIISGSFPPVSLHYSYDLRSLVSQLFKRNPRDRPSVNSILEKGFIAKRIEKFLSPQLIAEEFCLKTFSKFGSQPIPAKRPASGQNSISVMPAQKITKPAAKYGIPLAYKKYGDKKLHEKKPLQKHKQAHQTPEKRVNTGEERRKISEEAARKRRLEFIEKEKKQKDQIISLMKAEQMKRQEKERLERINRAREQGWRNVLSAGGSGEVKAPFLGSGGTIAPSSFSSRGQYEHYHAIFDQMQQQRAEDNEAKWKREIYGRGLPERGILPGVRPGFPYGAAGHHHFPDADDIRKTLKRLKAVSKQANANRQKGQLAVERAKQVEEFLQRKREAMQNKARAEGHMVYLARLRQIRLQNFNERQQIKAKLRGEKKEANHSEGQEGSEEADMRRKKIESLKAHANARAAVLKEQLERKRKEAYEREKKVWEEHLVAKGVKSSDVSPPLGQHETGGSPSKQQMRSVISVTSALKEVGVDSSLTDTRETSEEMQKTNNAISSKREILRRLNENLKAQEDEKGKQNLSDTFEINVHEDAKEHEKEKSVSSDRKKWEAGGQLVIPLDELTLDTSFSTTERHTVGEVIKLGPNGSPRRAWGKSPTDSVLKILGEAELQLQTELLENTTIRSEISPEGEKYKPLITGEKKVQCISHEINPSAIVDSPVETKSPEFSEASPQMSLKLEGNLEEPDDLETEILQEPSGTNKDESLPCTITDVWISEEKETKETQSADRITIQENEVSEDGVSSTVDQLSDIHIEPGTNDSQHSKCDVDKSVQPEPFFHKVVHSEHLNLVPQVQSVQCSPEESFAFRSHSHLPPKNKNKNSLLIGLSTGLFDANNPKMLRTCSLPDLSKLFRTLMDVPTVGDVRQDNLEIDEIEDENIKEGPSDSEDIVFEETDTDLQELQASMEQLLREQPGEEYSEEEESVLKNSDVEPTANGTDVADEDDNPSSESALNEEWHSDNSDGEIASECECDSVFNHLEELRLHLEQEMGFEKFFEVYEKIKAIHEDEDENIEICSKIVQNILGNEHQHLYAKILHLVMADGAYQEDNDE
The settings on record: at 0.1 µM.

The target of experiment [13] is T5, Serine/threonine-protein kinase Nek1 (Homo sapiens). Particulars: at 1 µM.
In experiment [14] the target is T6, Serine/threonine-protein kinase Nek2 (Homo sapiens) (UniProt P51955).
T6 sequence (whole entry): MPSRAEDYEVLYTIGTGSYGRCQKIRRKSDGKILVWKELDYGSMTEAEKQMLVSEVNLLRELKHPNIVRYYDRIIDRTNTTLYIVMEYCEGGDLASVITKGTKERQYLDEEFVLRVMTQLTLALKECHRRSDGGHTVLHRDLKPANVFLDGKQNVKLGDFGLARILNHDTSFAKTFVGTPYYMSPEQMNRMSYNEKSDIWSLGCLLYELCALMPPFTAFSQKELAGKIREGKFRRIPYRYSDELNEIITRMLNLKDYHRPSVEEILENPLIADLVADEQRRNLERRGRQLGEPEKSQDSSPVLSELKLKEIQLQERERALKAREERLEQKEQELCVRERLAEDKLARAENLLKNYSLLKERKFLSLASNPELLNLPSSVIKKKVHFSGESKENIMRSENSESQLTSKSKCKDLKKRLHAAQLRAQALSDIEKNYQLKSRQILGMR
Particulars: at 0.1 µM.

Experiment [15] deals with T6, Serine/threonine-protein kinase Nek2 (Homo sapiens). The settings on record: at 1 µM.
The target in experiment [16] is Serine/threonine-protein kinase Nek6 (Homo sapiens) (UniProt Q9HC98). The settings on record: at 0.1 µM.
Experiment [17] shares this target. The settings on record: at 1 µM.
For experiment [18], the target named is Serine/threonine-protein kinase Nek7 (Homo sapiens) (UniProt Q8TDX7). Particulars: at 0.1 µM.
For experiment [19] the target is unchanged. The settings on record: at 1 µM.
Experiment [20] addresses T7, Serine/threonine-protein kinase Nek9 (Homo sapiens) (UniProt Q8TD19).
T7 sequence (whole entry): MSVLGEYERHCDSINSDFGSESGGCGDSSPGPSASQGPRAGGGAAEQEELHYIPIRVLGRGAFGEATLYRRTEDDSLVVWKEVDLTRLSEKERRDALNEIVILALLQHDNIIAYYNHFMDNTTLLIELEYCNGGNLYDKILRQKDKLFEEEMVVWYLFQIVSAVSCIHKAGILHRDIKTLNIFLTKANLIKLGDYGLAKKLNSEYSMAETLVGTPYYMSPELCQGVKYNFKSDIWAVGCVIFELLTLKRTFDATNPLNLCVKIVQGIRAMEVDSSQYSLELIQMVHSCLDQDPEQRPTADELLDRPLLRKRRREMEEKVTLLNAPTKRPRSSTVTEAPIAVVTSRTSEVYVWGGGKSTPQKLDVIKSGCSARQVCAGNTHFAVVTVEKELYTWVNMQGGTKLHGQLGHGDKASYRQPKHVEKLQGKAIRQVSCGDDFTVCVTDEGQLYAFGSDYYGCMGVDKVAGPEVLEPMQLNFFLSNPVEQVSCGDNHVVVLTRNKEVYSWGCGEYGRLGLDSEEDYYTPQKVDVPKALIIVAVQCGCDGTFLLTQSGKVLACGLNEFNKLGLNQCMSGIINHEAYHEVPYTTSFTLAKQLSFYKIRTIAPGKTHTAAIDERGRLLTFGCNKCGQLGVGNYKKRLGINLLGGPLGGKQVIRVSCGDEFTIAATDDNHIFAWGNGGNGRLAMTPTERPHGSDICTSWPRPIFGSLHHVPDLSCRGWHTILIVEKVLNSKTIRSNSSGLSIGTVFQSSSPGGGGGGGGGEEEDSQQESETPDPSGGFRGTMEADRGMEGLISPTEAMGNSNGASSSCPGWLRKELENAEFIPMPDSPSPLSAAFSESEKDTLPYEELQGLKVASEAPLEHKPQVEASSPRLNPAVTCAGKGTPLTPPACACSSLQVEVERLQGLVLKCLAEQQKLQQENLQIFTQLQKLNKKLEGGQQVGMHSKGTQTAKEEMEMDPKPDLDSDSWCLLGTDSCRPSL
Particulars: at 0.1 µM.

Serine/threonine-protein kinase Nek6 (Homo sapiens), sequence (Q9HC98 whole entry): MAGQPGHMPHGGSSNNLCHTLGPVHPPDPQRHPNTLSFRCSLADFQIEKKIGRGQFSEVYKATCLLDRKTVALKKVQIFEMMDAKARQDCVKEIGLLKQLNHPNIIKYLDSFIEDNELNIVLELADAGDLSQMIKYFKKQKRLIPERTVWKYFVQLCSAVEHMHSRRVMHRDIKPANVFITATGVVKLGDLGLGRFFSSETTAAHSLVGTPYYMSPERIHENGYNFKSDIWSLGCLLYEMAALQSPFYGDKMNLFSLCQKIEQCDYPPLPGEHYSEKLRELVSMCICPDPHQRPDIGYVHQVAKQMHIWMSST
Serine/threonine-protein kinase Nek7 (Homo sapiens), sequence (Q8TDX7 whole entry, looked up): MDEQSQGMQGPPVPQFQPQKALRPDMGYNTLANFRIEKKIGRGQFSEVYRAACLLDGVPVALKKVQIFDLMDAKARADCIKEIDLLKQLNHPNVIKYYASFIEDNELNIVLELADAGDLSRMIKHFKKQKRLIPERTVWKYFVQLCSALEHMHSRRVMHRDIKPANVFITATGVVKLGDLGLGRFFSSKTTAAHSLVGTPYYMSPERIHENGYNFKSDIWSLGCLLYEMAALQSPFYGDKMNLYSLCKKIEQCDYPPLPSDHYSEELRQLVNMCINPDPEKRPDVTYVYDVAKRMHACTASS
Casein kinase II subunit alpha (Homo sapiens), sequence (P68400 whole entry, looked up): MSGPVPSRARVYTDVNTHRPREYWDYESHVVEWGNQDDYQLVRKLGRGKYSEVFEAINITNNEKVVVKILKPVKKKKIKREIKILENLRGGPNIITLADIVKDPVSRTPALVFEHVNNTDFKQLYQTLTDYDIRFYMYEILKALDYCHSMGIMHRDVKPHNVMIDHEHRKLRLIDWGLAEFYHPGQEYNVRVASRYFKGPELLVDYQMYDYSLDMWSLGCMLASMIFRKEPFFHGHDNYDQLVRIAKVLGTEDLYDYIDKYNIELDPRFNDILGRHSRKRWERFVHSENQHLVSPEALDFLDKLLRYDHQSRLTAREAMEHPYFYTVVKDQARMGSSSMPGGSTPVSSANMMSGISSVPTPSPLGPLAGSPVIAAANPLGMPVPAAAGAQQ
Sphingosine kinase 1 (Homo sapiens), sequence (Q9NYA1 whole entry): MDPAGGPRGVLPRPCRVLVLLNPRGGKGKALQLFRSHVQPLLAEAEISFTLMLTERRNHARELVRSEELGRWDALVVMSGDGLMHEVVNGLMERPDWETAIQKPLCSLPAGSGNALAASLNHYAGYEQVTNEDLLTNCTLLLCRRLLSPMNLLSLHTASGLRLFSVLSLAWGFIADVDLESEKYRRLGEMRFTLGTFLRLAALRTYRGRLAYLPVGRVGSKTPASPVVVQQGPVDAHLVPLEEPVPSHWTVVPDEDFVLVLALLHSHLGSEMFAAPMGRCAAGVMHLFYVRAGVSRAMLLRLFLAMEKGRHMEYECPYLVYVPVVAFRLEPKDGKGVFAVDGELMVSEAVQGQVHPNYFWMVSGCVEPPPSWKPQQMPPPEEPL

As usually defined, the inhibition is the relative decrease from the control value, in per cent. With `NS(=O)(=O)c1ccc(N/N=C2\C(=O)Nc3ccc(C(=O)NCc4ccncc4)cc32)cc1`, the inhibition in experiment [1] is 0.35%; in experiment [2], 2.9%; in experiment [3], -0.04%; in [4] it was 4.7%; in experiment [5], 13.1%; in [6], 2.72%. Also, the inhibition in [7] stood at 0.67%; in [8], 5.86%; in experiment [9], 5.23%; in [10] it was 14.4%; in experiment [11], 49.1%; in experiment [12], 1.96%. The inhibition in [13] was 4.03%; in experiment [14], 4.39%; in experiment [15], 3.78%; in experiment [16], 3.86%; in [17], 5.08%; in [18] it was 3.8%. For the same compound, the results for the inhibition in [19] and in experiment [20] were 4.4% and 9.13%, respectively.
